# Laboratory results published in PubChem BioAssay (NCATS).
# Inconclusive results are not listed. A number with no mark means an inactive call. Calls of active or inactive are those of the source. Calls come from the whole dose curve; as a rule, active = well fitted cell-killing curve with a large enough effect; inconclusive = small, poorly fitted or top-dose-only effect; inactive = no such curve, though single readings can be large or run the other way.
# Experiment: qHTS of pediatric cancer cell lines to identify multiple opportunities for drug repurposing: Primary screen for Rh30 cells (AID 1347107); note: nearly all actives have a fitted effect of over 75% in size
# Settings: Rh30 rhabdomyosarcoma viability, CellTiter-Glo luminescence, 48 h; series mostly up to 46 µM; activity change, negative = cytotoxic: at the top concentration
# How it was run: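 Cells (500-1,000/well) rested 5 h, then received compounds for 48 h; metabolically active cells were measured by CellTiter-Glo luminescence. Final concentrations spanned up to 46 µM (MIPE, 11-point) or 0.59 nM-46 µM (NPC, 8-point) in primary screens, 11-point in follow-ups.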
# % is set by controls: 0 for no effect and ±100 for the full control effect; potency is the fitted concentration of half-maximal effect.
SMILES,"activity change, negative = cytotoxic",Potency
Cc1ccc(NC(=O)c2ccc(CN3CCN(C)CC3)cc2)cc1Nc1nc(-c2cccnc2)cs1,0.861%,–
CCOC(=O)[C@H](CCc1ccccc1)N[C@@H](C)C(=O)N1CCCC1C(=O)O (stereo partly specified),17.6%,–
O=c1[nH]nc(OCCCc2ccc(Cl)cc2)c(NCc2cccnc2)c1Br,–,23.5 µM (active)
CN1CCC[C@H]1CCO[C@](C)(c1ccccc1)c1ccc(Cl)cc1,-2.4%,–
Cc1cnc(-c2cc(N3CCN(C(=O)CCS(C)(=O)=O)CC3)ncc2Cl)c(C)c1,3.08%,–
CCN(CCO)CCCOc1ccc2c(Nc3cc(CC(=O)Nc4cccc(F)c4)[nH]n3)ncnc2c1,16.4%,–
CN1CC(=O)N2C(Cc3c([nH]c4ccccc34)[C@H]2c2ccc3c(c2)OCO3)C1=O (stereo partly specified),-2.21%,–
CC[C@H](NC(=O)[C@H](C)NC)C(=O)N1C[C@@H](O)C[C@H]1Cc1c(-c2[nH]c3cc(F)ccc3c2C[C@H]2C[C@H](O)CN2C(=O)[C@H](CC)NC(=O)[C@H](C)NC)[nH]c2cc(F)ccc12,-4.41%,–
COc1ccc(-c2ccc3ncc4c(c3c2)n(-c2ccc(N3CCNCC3)c(C(F)(F)F)c2)c(=O)n4C)cn1,–,1.87 µM (active)
O=c1cc(-c2ccc(O)c(O)c2)oc2cc(O)cc(O)c12,11.9%,–
O=C(O)c1nc(=O)[nH]c(=O)[nH]1,7% [at 16.1 µM],–
CCC[C@H](Nc1nc(-c2ccc(NC(=O)NCC)c(OC)c2)ncc1C)c1cccnc1,12.9%,–
CCCCCCCCCCCCCCCC(=O)O[C@H]1[C@@H](O)[C@@H](O)[C@@H]([C@H](NC(=O)[C@@H]2C[C@@H](CCC)CN2C)[C@H](C)Cl)O[C@@H]1SC,13.9%,–
C[C@@H]1[C@H](C)CC[C@]2(C(=O)O)CC[C@]3(C)C(=CC[C@@H]4[C@@]5(C)CC[C@H](O)C(C)(C)[C@H]5CC[C@]43C)[C@@H]12,15.2% [at 92.7 µM],–
CC[C@H]1OC(=O)[C@H](C)[C@@H](O[C@H]2C[C@@](C)(OC)[C@@H](O)[C@H](C)O2)[C@H](C)[C@@H](O[C@@H]2O[C@H](C)C[C@H](N(C)C)[C@H]2O)[C@](C)(O)C[C@H](C)C(=NOCOCCOC)[C@H](C)[C@@H](O)[C@]1(C)O,-10.2%,–
CC(C)(CO)[C@@H](O)C(=O)NCCC(=O)O,14.1%,–
CC(C)CNc1ccnc(NCc2csc(-c3ccccc3)n2)n1,1.34%,–
CC1(C)OC2CC3C4CC(F)C5=CC(=O)C=CC5(C)C4C(O)CC3(C)[C@]2(C(=O)CO)O1 (stereo partly specified),20.1%,–
CCCCCOC(=O)Nc1nc(=O)n([C@@H]2O[C@H](C)[C@@H](O)C2O)cc1F (stereo partly specified),2.66%,–
O=c1[nH]c(=O)n([C@H]2C[C@@H](O)[C@@H](CO)O2)cc1C(F)(F)F,-19.8%,–
C#C[C@]1(O)CC[C@H]2[C@H]3CCc4cc(OC)ccc4[C@H]3CC[C@@]21C,10.9%,–
